The source of these data is PubChem BioAssay AID2315 (National Center for Advancing Translational Sciences (NCATS), 2010).

SMILES strings stand for the structures. In all, about 290,000 compounds went through this assay and about 27,000 (9.3%) were called active. The sample as a whole holds a higher share of actives than the screen did. Unmarked numbers belong to inactive results. Rule as the data show it: active = inhibition mostly above about 28% (no sharp cut-off); inactive = mostly below about 43%.

The assay can be described thus: A qHTS for Small Molecule Inhibitors of Shiga Toxin. Also: 0% is about no effect. The conditions noted are these: Vero cells, Shiga toxin protein synthesis inhibition reporter; at 38.7 µM, active compounds read high. (Quantitative high-throughput screening tests each substance at several concentrations.)
As to `CCOc1ccc(S(=O)(=O)N2CCN=C2Cc2ccccc2)cc1C`, the inhibition is -2.53%.

As for `CC(C)c1ccc(OCC(O)CN2CCN(c3ccccn3)CC2)cc1` (stereo not drawn), the inhibition was -24.5%. The value for `O=C(NC1=NCCS1)c1ccc(Cl)s1` was 149% (active).

`O=C(CCl)Nc1ccc(Sc2ccc(NC(=O)CCl)cc2)cc1`: the inhibition is 16%.

With `N#Cc1nc(COc2ccc(-c3ccccc3)cc2)oc1NCc1cccnc1`, the inhibition was 56.8%. Next, `S=C(NCCc1ccccc1)Nc1ccccc1`: 57.4% (active); `CCOC(=O)c1oc2c(CN3CCN(C)CC3)c(O)ccc2c(=O)c1-c1ccc(Br)cc1`: 15.8%.

With `CCN(c1ccccc1)S(=O)(=O)c1cc2c(cc1C)n(C)c(=O)c(=O)n2C`, the inhibition is 10.4%.

Take `CCOc1ccc(NCCC(=O)c2ccc3c(c2)OCO3)cc1`: the inhibition is 21.5%. Next, `O=C(Nc1cccnc1)c1cc([N+](=O)[O-])ccc1Cl`: -2.48%; `COc1ccc(C(C)C)cc1S(=O)(=O)Nc1ncn[nH]1`: -1.36%. Next, `COc1ccc2cc(CCl)c(Cl)nc2c1`: 14.8%. The value for `NC(=O)C1CCN(C(=O)COc2cccc3cccnc23)CC1` was 33.9%. With `Cn1c(=O)n(C)c2cc(C(=O)Nc3ccc4c(c3)OCO4)ccc21`, the inhibition is 33.6% (active). The value for `O=C(Nc1ccn(Cc2ccccc2F)n1)c1ccc(COc2ccc(Cl)cc2Cl)o1` was 21.8%; that for `C=CCNC(=O)c1ccc2c3n(nc2c1)-c1ccc(C)cc1CO3` was 83.8% (active). With `O=S(=O)(NC1CCCCC1N1CCCCC1)c1ccc(Cl)cc1` (stereo not drawn), the inhibition was -21.5%.

On to `CCn1cc(C(=O)NCCC(=O)NCCO)c(=O)c2cc3c(cc21)OCO3`, for which the inhibition was -8.77%. For the compound `CCOC(=O)Cn1c(=O)n(Cc2ccc(OC)cc2)c(=O)c2cccnc21`, the inhibition is -6.29%. Next, `O=C(Cn1cc(C(=O)c2cccs2)c2ccccc21)NCc1cccs1`: 16.3% (active); `Cc1cc(=O)n2nc(N3CCC(C(=O)Nc4c(F)c(F)c(F)c(F)c4F)CC3)sc2n1`: -3.72%; `Cc1ccc(S(=O)(=O)N2CCN(C(=O)COC(=O)c3c(C)noc3C)CC2)c(C)c1`: -4.13%. Next, `Cc1cccc(C(=O)Nc2ccc(Oc3cnccn3)cc2)c1`: 57.2% (active). Next, `COc1ccc(C)cc1N(CC(=O)NC(C)c1ccccc1)S(C)(=O)=O` (stereo not drawn): -6.92%. With `COc1cc(/C=N\NC(=O)C2C(=O)NCC2c2ccccc2)cc(OC)c1O` (stereo not drawn), the inhibition was -11.2%.

As to `CCCn1c(C2CCCN2c2nc(-c3ccc(C)cc3)cs2)nc2cc(Cl)c(N3CCCCC3)cc21` (stereo not drawn), the inhibition is 26.1%.

On to `CN(C)c1ccc(C(CC(=O)O)C(=O)O)cc1` (stereo not drawn), for which the inhibition is 73.8% (active). Next, `Cc1cccc([C@@H]2[C@@H]3C(=O)N(C)C(=O)[C@@H]3[C@@H]3C(=O)Nc4ccccc4C(=O)N23)c1`: -2.83%. The value for `C=CCN(CC=C)S(=O)(=O)c1ccc(C(=O)Nc2sc3c(c2C(N)=O)CCCCC3)cc1` was -0.928%; that for `CCOc1ccccc1CN1CCN(C2CCC2)CC1CCO` (stereo not drawn) was -4.75%; that for `N#CCc1ccc(NC(=O)c2ccccc2C(=O)Nc2ccc(CC#N)cc2)cc1` was 57.5% (active). The value for `CC1CCCN(S(=O)(=O)c2ccc(-c3ccc(=O)[nH]n3)o2)C1` (stereo not drawn) was -5.12%; that for `CC(C)n1c(=O)c(C=Nc2ccc(Br)cc2)c(O)n(Cc2ccco2)c1=O` was -2%; that for `COc1ccc(OCc2nnc3n2N=C(c2ccccc2)C(CC(=O)O)S3)cc1` (stereo not drawn) was -9.4%. On to `Cc1cc(N2CCN(c3ccccc3)CC2)nc(N2CCOCC2)n1`, for which the inhibition was -8.49%. `Brc1ccc(C2CC(c3ccccc3)=Nc3ccccc3N2)cc1` (stereo not drawn): the inhibition was 105% (active). The value for `COc1ccc(CNC(=O)C2CCN(C(=O)c3ccco3)CC2)cc1` was -12.4%; that for `Cn1c(SCC(=O)c2ccc(F)cc2)nnc1-c1ccccn1` was 21.4%. Next, `COCCn1c(N)c(NCc2ccccc2)c(=O)[nH]c1=O`: -3.86%. As for `COc1cccc(CNC(=O)C2CC(=O)N(C3CCCCCCC3)C2)c1` (stereo not drawn), the inhibition was -10.4%.

In the case of `Cc1ccc(-c2c3c(=O)n(C)c(=O)n(C)c3cn2-c2ccccc2O)cc1`, the inhibition is 38.5%.

`COc1cccc(-n2c(=S)sc3c(=O)n(-c4ccccc4OC)c(SCC4OCCO4)nc32)c1`: the inhibition was -11.3%.

For `COc1ccc(Cl)cc1NC(=O)CN(C)C(=O)CCCc1c[nH]c2ccccc12`, the inhibition was -2.46%. Next, `CCc1cc(C(c2ccccc2OC)N2CCOCC2)c(NC(=O)c2ccccc2)s1` (stereo not drawn): 33.3%; `CC(C)CC(=O)N/C(N)=N/c1nc2ccccc2s1`: 61.6% (active); `Cc1ccc(-c2nnc(SC(C)C#N)n2N)cc1` (stereo not drawn): 12.2%. Next, `O=C(Cc1ccc(Br)cc1)NCCN1CCOCC1`: -10.9%; `O=S(=O)(c1ccc2c(c1)OCCCO2)N1CCN(S(=O)(=O)c2c(F)cccc2F)CC1`: -5.98%. Next, `COc1ccc(N/N=C2/CCCCC2=O)cc1`: 34.6%; `Cc1ccc(SCc2c(C(=O)N/N=C/C3CC=CCC3)nnn2-c2nonc2N)cc1` (stereo not drawn): -9.77%; `O=C(c1c(F)cccc1Cl)N1CCN(c2ccccn2)CC1`: -18.5%. Regarding `O=C(CC1CCCCC1)NCc1ccco1`, the inhibition was -2.21%. Next, `CC(C)(C)NC(=O)C(=O)NN=C1CCCCCCC1`: 60.6% (active); `CN(Cc1ccccc1)C(=O)C(=O)c1cn(CC(=O)N2CCCC2)c2ccccc12`: 5.26%; `Cc1ccccc1-n1cc(CNC(=O)C2CCC(=O)N(C3CC3)C2)cn1` (stereo not drawn): 21.3%. The value for `COc1ccccc1C(=O)N(Cc1ccc(C)o1)C1CCS(=O)(=O)C1` (stereo not drawn) was -7.17%.

For `COc1ccc2c(c1)C=CC1(O2)N(CCO)c2ccccc2C1(C)C` (stereo not drawn), the inhibition was 40.8% (active). Consider `CCOc1ccc(Nc2oc(Cc3ccccc3)nc2C#N)cc1`, for which the inhibition is 58.5% (active). The value for `O=c1[nH]c(-c2cccs2)nc2ccccc12` was 32.8%; that for `Cc1cc(CO)nn1-c1ccc([N+](=O)[O-])cc1` was 12.4%; that for `COC(=O)c1ccc(NC(=O)CSc2nnc(C3CC3)n2C)cc1` was 17.5%. Next, `CCOc1ccccc1NC(=O)Cc1cccs1`: -4.91%. The value for `O=C(Nc1ccccc1)c1ccco1` was 19.7%.

Turning to `CC(=O)Oc1ccc(C)cc1N1C(=O)c2ccc(C(=O)O)cc2C1=O`, the inhibition is 21.4%.

For `O=C(Nc1nc(-c2cccnc2)cs1)c1ccccc1F`, the inhibition was 166% (active). Next, `O=C(NCc1ccco1)C(c1ccncc1)N(C(=O)Cn1nnc2ccccc21)c1ccccc1` (stereo not drawn): -3.36%. Regarding `CCn1c(SCC(=O)Nc2nccs2)nnc1-c1ccco1`, the inhibition was -6.37%.

For the compound `CCCCN1C(=O)/C(=C2/Sc3ccc(Cl)cc3N2CC)SC1=S`, the inhibition was 1.9%. The value for `O=C(Nc1nnc(C2CC2)s1)c1cc(Cl)sc1Cl` was 48% (active); that for `COc1ccc(C(=O)Nc2cc(C)c(NC(=O)c3ccccc3OC)cn2)cc1` was 37%; that for `CCN(C(=O)COC(=O)c1ccc(COc2ccc3c(C)cc(=O)oc3c2)cc1)C1CCS(=O)(=O)C1` (stereo not drawn) was 33%. For `CCCNC(=O)CCc1c(C)nc2c(c(C)nn2-c2ccccc2)c1C`, the inhibition was -16.2%. On to `[2H]C(CCOS(N)(=O)=O)c1ccccc1` (stereo not drawn), for which the inhibition was -5.48%. The value for `Cc1ccc(SCCC(=O)NC(C(C)C)C(C)C)cc1` was -4.72%; that for `C=CCn1c(SCC(=O)NC)nnc1C12CC3CC(CC(C3)C1)C2` was 13.7%. For `COc1ccc(C(=O)NC(=S)Nc2ccc(N3CCCC3)cc2)cc1OC`, the inhibition was 11.5%. The value for `CN(Cc1cnccn1)C(=O)c1cc(COc2cccc(C(F)(F)F)c2)on1` was 60.3% (active); that for `Cc1[nH]c(C)c(S(=O)(=O)N2CCN(c3cccc(C(F)(F)F)c3)CC2)c1C(=O)N1CCCC1` was -8.08%. The value for `Cc1cccc(N2C(=O)N3[C@H](c4ccc(F)cc4)[C@@H]4C(=O)N(C5CCCCC5)C(=O)[C@@H]4[C@]3(Cc3ccccc3)C2=O)c1` was -2.98%; that for `CC1=NN(c2ccccc2)C(=O)C1C(=O)c1ccc([N+](=O)[O-])cc1` (stereo not drawn) was 27.4%; that for `O=C(CSCC(=O)Nc1cccc([N+](=O)[O-])c1)Nc1ccccc1` was 7.24%. The value for `CCOc1ccc(C(C)=O)cc1COC(=O)c1cnc(Cl)c(Cl)c1` was 14.4%.

Take `O=C(N/N=C/c1cc2c(cc1Br)OCO2)C1COc2ccccc2O1` (stereo not drawn): the inhibition was 77.9% (active). The value for `Cc1ccc(C2=Nc3c(ccc4ccccc34)C(c3ccncc3)=NN2)cc1` was 5.77%. Next, `O=C1/C(=C/c2cccs2)CCC1C1CCCC1` (stereo not drawn): 136% (active); `Cc1cccc(C(=O)NCCCN2CCCC2=O)c1`: -5.25%; `CCN(CC)c1ccc(C(=O)Nn2c(C)nc3ccccc3c2=O)cc1`: 1.76%. The value for `O=C(NCc1ccccc1Cl)C1CCCN1S(=O)(=O)c1ccc(F)cc1` (stereo not drawn) was -12.5%; that for `CCOCCCNC(=O)c1cc2c(=O)n3ccccc3nc2s1` was 74.5% (active). Turning to `CC(C)=C1SC(N2CCN(c3ccc(C)c(Cl)c3)CC2)=NC1=O`, the inhibition was 7.4%. Next, `O=C(CNC(=O)Cc1ccccc1)N=Nc1c(O)[nH]c2ccc(Br)cc12`: 3.9%; `COc1ccc(NC(=O)c2cn(-c3ccccc3)nc2SC)cc1`: 43.3% (active). Next, `NC(=O)c1oc2ccccc2c1NC(=O)CS(=O)(=O)c1ccccc1`: 12.2%.

As to `O=C(Nc1nnc(-c2ccc(F)cc2)s1)c1c(F)cccc1Cl`, the inhibition was 3.43%. Next, `CN1CCN(C(=O)c2cnn(-c3ccccc3)c2NC(=O)c2ccc([N+](=O)[O-])cc2)CC1`: -12.4%.

For `Cc1ccc(-c2nnc(-c3ccc(NC(=O)c4cccs4)cc3)o2)cc1`, the inhibition was -3.6%. With `Cc1ccc(-c2noc(CNC(=O)c3ccoc3C)n2)cc1`, the inhibition was -9.24%. The value for `Cc1nc(COc2cccc(Cl)c2)sc1C(=O)/C=C/N(C)C` was 48.6%.

The inhibition is the relative decrease from the control value, in per cent.
